Bioassay records from PubChem BioAssay.
This is a sample that favours compounds with a hit; in the whole collection about 22% have one here.
CYP2C19 inh: inhibitors of human CYP2C19 | CYP2C19 Supersomes, luciferin-H EGE luminescence, 30 min | inhibition, % at 5 µM | 21% of 96,000 active;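 active means CYP2C19 inhibition above a set limit at 5 µM in the primary screen, cut at about 50% in these data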
Target sequence (P33261 whole entry, looked up): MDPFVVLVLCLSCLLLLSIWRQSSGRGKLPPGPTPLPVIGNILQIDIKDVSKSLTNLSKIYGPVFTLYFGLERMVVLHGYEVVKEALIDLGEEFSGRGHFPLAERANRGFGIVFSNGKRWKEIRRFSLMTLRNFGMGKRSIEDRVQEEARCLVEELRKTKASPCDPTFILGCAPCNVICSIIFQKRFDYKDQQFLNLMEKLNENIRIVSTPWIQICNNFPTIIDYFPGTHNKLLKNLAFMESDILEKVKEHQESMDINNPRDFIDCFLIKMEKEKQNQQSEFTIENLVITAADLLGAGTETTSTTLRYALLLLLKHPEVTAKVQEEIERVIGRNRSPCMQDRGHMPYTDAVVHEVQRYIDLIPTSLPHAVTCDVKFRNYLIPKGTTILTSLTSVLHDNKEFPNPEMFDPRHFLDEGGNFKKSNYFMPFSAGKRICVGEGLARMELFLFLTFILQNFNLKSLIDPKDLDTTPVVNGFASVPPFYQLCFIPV
CYP2C9 inhib: inhibitors of human CYP2C9; 20% of 96,000 active; inhibition, % at 5 µM; AID 777; P11712; CYP2C9 Supersomes, luciferin-H conversion, luminescence;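 active means blocking of liver enzyme CYP2C9 beyond about 50% at 5 µM, limit read from the data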
E-sel TNF inh: blocks E-selectin expression induced by TNF alpha. HUVEC TNFa-induced E-selectin immunofluorescence, high content. inhibition, % at 2 µM. 0.71% of 120,000 active;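 active means inhibition above the batch mean plus 3 SD, and confirmed as a hit on visual image review, cut at about 43% in these data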
CYP2C19 activ: increases human CYP2C19 enzyme activity; P33261; recombinant CYP2C19, luciferin-H EGE luminescence; active compounds read high; 0 = fully inhibited enzyme, 1 = untreated enzyme; activation factor at 5 µM; 96,000 tested, under 10 active;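 active means activation factor of at least 2 at 5 µM in the primary screen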
CYP2C9 activ: increases human cytochrome P450 2C9 activity; recombinant CYP2C9, luciferin-H conversion, luminescence; active compounds read high; factor 1 = untreated enzyme, 0 = blocked; P11712; 1.4% of 96,000 active; activation factor at 5 µM;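 active means activation factor of 2 or more for CYP2C9 at a 5 µM dose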
F-actin modifier: modifiers of cytoskeleton assembly. HUVEC TNFa F-actin phalloidin imaging, high content. inhibition, % at 2 µM. 0.18% of 91,000 active. AID 836;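 active means inhibition above the batch mean plus 3 SD and confirmed as a hit by visual image inspection, cut at about 30% in these data, passing the limit was not always enough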
Each line names hits and unclear results; the compound was inactive in the other large screens.

O=C(COC(=O)C1CCC1)Nc1ccc(Oc2ccccc2)cc1	CYP2C19 inh 55
COc1ccc(N2CSC3=C(C#N)C(c4cc(OC)ccc4OC)CC(=O)N3C2)c(OC)c1 (stereo not drawn)	CYP2C9 inhib 52.9 (no result: E-sel TNF inh)
O/N=C1\CC(O)Cc2nonc21 (stereo not drawn)	none
Cc1cc(=O)oc2cc(OCC(=O)N3CCOCC3)ccc12	none (no result: CYP2C19 inh, CYP2C9 inhib, CYP2C19 activ, CYP2C9 activ)
O/N=C/CCn1c(=S)sc2ccccc21	CYP2C9 activ 5.1 (no result: E-sel TNF inh)
O=C(CCn1nc(-c2ccccc2)c2ccccc2c1=O)NCC1CCCO1 (stereo not drawn)	CYP2C19 inh 56.1, CYP2C9 inhib 53.7
COc1ccc(OCC(=O)Nc2nc3ccccc3[nH]2)cc1	none
Cc1cc(=O)[nH]c(SCC(=O)Nc2ccc(Br)cc2)c1C#N	CYP2C19 inh 95, CYP2C9 inhib 93 (no result: F-actin modifier)
CS(=O)(=O)N(CC(=O)Nc1cccnc1)c1ccc2c(c1)OCO2	CYP2C19 inh 58.4
COc1ccccc1S(=O)Cc1ccc(C(=O)NCCc2ccc(Cl)cc2)o1 (stereo not drawn)	CYP2C19 inh 62.3, CYP2C9 inhib 64.8 (no result: E-sel TNF inh, F-actin modifier)
CCc1cc(/C(Cc2ccccn2)=N\O)c(O)cc1O	CYP2C9 inhib 62
COc1ccc(N2CC(NC(=O)NC(C)(C)C)CC2=O)cc1 (stereo not drawn)	none (no result: CYP2C19 inh, CYP2C9 inhib, CYP2C19 activ, CYP2C9 activ, F-actin modifier)
O=C1CCCc2c1cc(C(=O)Nc1ccc(Br)cn1)c(=O)n2-c1ccccc1	none
Cc1cc(-c2c(C)[nH]n(-c3ccc(Cl)cc3)c2=O)n(-c2ccccc2)n1	CYP2C9 inhib 91
Fc1ccc(CSc2nc3ncc(Br)cc3[nH]2)cc1	CYP2C19 inh 55
Cc1cccc(NC(=O)CCS(=O)(=O)c2cccc3nsnc23)c1C	none
N#C/C(=C\c1c(N2CCC(C(N)=O)CC2)nc2ccccn2c1=O)S(=O)(=O)c1ccccc1	CYP2C9 inhib 79
CC(Oc1ccc(Cl)cc1Cl)C(=O)NCCCN(C)C (stereo not drawn)	none (no result: F-actin modifier)
COc1ccc(NC(=O)c2cccnc2NCCc2ccccc2)cc1	none (no result: CYP2C19 inh, CYP2C9 inhib, CYP2C19 activ, CYP2C9 activ, F-actin modifier)
COc1cccc(-n2nnnc2SCC(=O)N2CCCc3ccccc32)c1	CYP2C19 inh 52 (no result: E-sel TNF inh)
CC1=Nc2ccccc2N=C(NC(=O)CSc2nnnn2-c2ccccc2)C1c1ccccc1 (stereo not drawn)	CYP2C19 inh 79, CYP2C9 inhib 95
O=C(NCc1ccccc1)Oc1cccc(Cl)c1	none (no result: CYP2C19 inh, CYP2C9 inhib, CYP2C19 activ, CYP2C9 activ)
Cc1ccc(-c2[nH]ncc2/C=N/n2c(COc3ccccc3)nc3ccccc3c2=O)cc1	none (no result: CYP2C19 inh, CYP2C9 inhib, CYP2C19 activ, CYP2C9 activ, F-actin modifier)
CCOC(=O)c1nnn(-c2nonc2N)c1COc1ccc(F)cc1	CYP2C9 inhib 81
CN(C)CCNC(=O)COc1cccc(Cl)c1	CYP2C19 inh 72, CYP2C9 inhib 56 (no result: F-actin modifier)
CCc1cc2cc(C(=O)N3CCN(Cc4ccccc4)CC3)sc2s1	none (no result: E-sel TNF inh)
Clc1ccc2[nH]c3c(NCC4CCCO4)ncnc3c2c1 (stereo not drawn)	CYP2C19 inh 73.6, CYP2C9 inhib 81.0
C=CCn1c(CCNC(=O)c2cccs2)nnc1SCC(=O)c1cccc([N+](=O)[O-])c1	none
COc1cc(CNc2ccccc2Oc2cc(=O)n(C)c(=O)n2C)cc(OC)c1OC	none
O=C(c1ccc(Oc2ccc([N+](=O)[O-])cc2Cl)cc1)N1CCCC1	none (no result: CYP2C19 inh, CYP2C9 inhib, CYP2C19 activ, CYP2C9 activ, F-actin modifier)
O=C(CCCOc1ccc(Cl)cc1)Nc1nncs1	CYP2C19 inh 68, CYP2C9 inhib 68 (no result: F-actin modifier)
COc1ccc2cc(CCNC(=O)c3ccc(Br)o3)c(=O)[nH]c2c1	CYP2C19 inh 50.8 (no result: F-actin modifier)
COc1ccccc1CNC(=O)CCN1C(=O)COc2ccc(C)cc21	CYP2C19 inh 62.0
c1ccc2c(c1)C(=Nn1cnnc1)c1ccccc1-2	none
Cc1ccc2cc(CN(Cc3cccs3)Cc3nnnn3CC3CCCO3)c(=O)[nH]c2c1 (stereo not drawn)	none
Cn1c(=O)c2ncn(CC(=O)NCCC3=CCCCC3)c2n(C)c1=O	none (no result: CYP2C19 inh, CYP2C9 inhib, CYP2C19 activ, CYP2C9 activ)
CCSc1ncc(Cl)c(C(=O)Nc2ccc(S(=O)(=O)Nc3onc(C)c3C)cc2)n1	CYP2C9 inhib 58
CCn1nc(C(=O)N[C@@H](CCSC)c2nc3ccccc3[nH]2)c2ccccc2c1=O	CYP2C19 inh 64, CYP2C9 inhib 96
Cc1ccc(S(=O)(=O)N2CCN(c3cc4c(cc3[N+](=O)[O-])n(C)c(=O)n4C)CC2)cc1	CYP2C19 inh 76, CYP2C9 inhib 81
Cc1onc(-c2ccccc2)c1C(=O)N/N=C/c1ccc([N+](=O)[O-])s1	none (no result: CYP2C19 inh, CYP2C9 inhib, CYP2C19 activ, CYP2C9 activ, F-actin modifier)
COc1ccc(Cn2nc(C)n(N(C)c3ncc(C(F)(F)F)cc3Cl)c2=O)cc1	CYP2C19 inh 53
O=[N+]([O-])c1ccc(CSc2nnc(-c3cnccn3)o2)cc1	CYP2C19 inh 90
CCOCCn1c(N2CCN(c3ccccc3)CC2)nc2c1c(=O)[nH]c(=O)n2C	none (no result: CYP2C19 inh, CYP2C9 inhib, CYP2C19 activ, CYP2C9 activ, F-actin modifier)
C=CCn1c(C)cc(C(=O)CSc2nc3ccccc3[nH]2)c1C	CYP2C19 inh 61.5, CYP2C9 inhib 67.7 (no result: E-sel TNF inh)
COc1ccc(Cl)cc1S(=O)(=O)n1cnc2ccccc21	CYP2C19 inh 78 (no result: F-actin modifier)
CSC(=NCCCN1CCOCC1)NS(=O)(=O)c1cccs1	none (no result: F-actin modifier)
COc1ccc(C(=O)/C=C/c2cn(CN3CCN(C)CC3)c3ccccc23)cc1	CYP2C19 inh 67, CYP2C9 inhib 68
Cn1c(=O)c2c3c(sc2n2c(SCC(N)=O)nnc12)CC(C(C)(C)C)CC3 (stereo not drawn)	CYP2C19 inh 58
CCCc1cc(=O)[nH]c(SCc2ccccc2)n1	CYP2C9 inhib 62
CCOC(=O)C1CCN(S(=O)(=O)c2ccc(C)cc2)CC1	CYP2C19 inh 81.1
COc1ccc(CCN(C(=O)C(F)(F)F)C(C(=O)NC2CCCCC2)c2ccc(C)s2)cc1OC (stereo not drawn)	none
Cc1ccc(C(=O)NC(NC(=O)c2ccc(C)cc2)c2cccc([N+](=O)[O-])c2)cc1	none (no result: CYP2C19 inh, CYP2C9 inhib, CYP2C19 activ, CYP2C9 activ, F-actin modifier)
CC(NC(=O)CC(c1ccccc1)c1cc(Cl)ccc1O)c1ccccc1 (stereo not drawn)	none (no result: CYP2C19 inh, CYP2C9 inhib, CYP2C19 activ, CYP2C9 activ, F-actin modifier)
CNC(=O)CSCc1c(Cl)cccc1Cl	none (no result: E-sel TNF inh)
O=C(COc1ncnc2scc(-c3ccccc3)c12)NC1CCCc2ccccc21 (stereo not drawn)	none (no result: CYP2C19 inh, CYP2C9 inhib, CYP2C19 activ, CYP2C9 activ, F-actin modifier)
CC(=O)N1C(=S)NC(=O)/C1=C1/C(=O)N(CC(=O)Nc2cccc(C)c2)c2ccccc21	none (no result: CYP2C19 inh, CYP2C9 inhib, CYP2C19 activ, CYP2C9 activ, F-actin modifier)
CCOC(=O)C(C)n1cnc2c(nnn2-c2cccc(Cl)c2)c1=O (stereo not drawn)	CYP2C9 activ 2
Cc1ccc(CNC(=O)c2c(C)cc(=O)oc2C)cc1	CYP2C9 inhib 51
O=C1c2cccc3c(O)ccc(c23)C(=O)N1Cc1ccccc1	CYP2C19 inh 64
CCN(CC)C(=O)N1CCN(S(=O)(=O)c2ccccc2)CC1	none (no result: CYP2C19 inh, CYP2C9 inhib, CYP2C19 activ, CYP2C9 activ, F-actin modifier)
CN(C)CC#CCCCCCCC#CCN(C)C	none
COc1ccc(N2CCN(C(=O)c3ccc(CS(=O)(=O)c4ccc(OC)cc4)o3)CC2)cc1	CYP2C9 inhib 77.7 (no result: E-sel TNF inh)
N#Cc1ccccc1NC(=O)CSc1nnc(-c2ccc(F)cc2)n1-c1ccccc1	CYP2C19 inh 63.4
Cc1oc(-c2ccc(Cl)cc2)cc1-c1nn2c(-c3ccoc3C)nnc2s1	none
Cc1ccc(N2CSC3=C(C#N)C(c4cccs4)CC(=O)N3C2)cc1 (stereo not drawn)	CYP2C9 inhib 86 (no result: E-sel TNF inh)
O=C(NCCc1ccc(Cl)cc1)/C(=C/c1cccnc1)NC(=O)c1ccccc1	none (no result: CYP2C19 inh, CYP2C9 inhib, CYP2C19 activ, CYP2C9 activ, F-actin modifier)
